Where a chain is given by its changes, count along the chain named. Whole data set: some 5,800 sequences, median “enrichment r” near 0.68, cut for the highest 2% near 11. The sample as a whole holds a higher share of the highest values than the screen did.
B1: chr19:13098382:13098626:+|3pUTR|ENSG00000008441|msi1|FALSE|unique (ssRNA)
RNA: GGGAGUUCUACAGUCCGACGAUCACGCAGUAUAUACGAGUAUCUCUAUAUAUAGUACUAAUGGAUUUGGUGUGCUUCCCCCUUAGCGUCCCCCUCCCUCUGCUCCUCCUCCUUCAGCCUGGUCUCCCCCUCUUCUCUGCCCUCCAACAGAGGAUUGAGCAUCA
B2: chr6:149410404:149410522:+|3pUTR|ENSG00000055208|unk|total|mutant (ssRNA)
RNA: GGGAGUUCUACAGUCCGACGAUCUUAUAUUUCUAUAUGUACCGUGUAACCGCCUUUUGUUAACUAAUUUUCUUUUUUCCUUUCCGUAAUUAAGCACGAUCAUGUCCCUUUUUAAGCCUUACCUGAGAGGAACAAUGCCUUAAACAACAGAGGAUUGAGCAUCA
B3: chr6:132743869:132744491:-|three_prime_utr|ENSG00000112303|control|control|control (ssRNA)
RNA: GGGAGUUCUACAGUCCGACGAUCAUGUGGGACCAGCAAUUCAGCAAUAACUUACCUGCUAAUAUUCAUAUUAUUAAUGAUCAUAGCUUUGCAAAAUAUUGUAAUGUUAUAGGGCGUCUCUUUAUCACUCAGCUUCUGCAUCAUCAACAGAGGAUUGAGCAUCA
B4: chr6:149410404:149410522:+|3pUTR|ENSG00000055208|unk|FALSE|bound_elsewhere (ssRNA)
RNA: B2 RNA with C41U, C42A, C49U, C50A, C83U, C84A
B5: chr16:1487315:1487970:-|CDS|ENSG00000251692|control|control|control (ssRNA)
RNA: GGGAGUUCUACAGUCCGACGAUCGGGGGAGCUGGCGCAGCUCAAGGCCUGGGUGAGGAAGCUGCAGCGCCGAGGCCGGAAAGUAGACACGCGGCUGCGGGCCUUGGACCUCACCCUGGGCGAGAGGAGCCAGCAGCGGGCCCGCAACAGAGGAUUGAGCAUCA
B6: chr10:52765379:52768136:-|three_prime_utr|ENSG00000165471|control|control|control (ssRNA)
RNA: GGGAGUUCUACAGUCCGACGAUCUUGUUCCUUUUGUGGGCAAUCACUAAAAAUGAUCACUAACAGCACCAACAAAGCAAUAAUAGUAGUAGUAGUAGUUAGCAGCAGCAGUAGUAGUCAUGCUAAUUAUAUAAUAUUUUUAAUCAACAGAGGAUUGAGCAUCA
B7: chr3:112140897:112141281:-|three_prime_utr|ENSG00000172139|control|control|control (ssRNA)
RNA: GGGAGUUCUACAGUCCGACGAUCACUUUUUGCAAAAUUUCCUUGAUUUAAAAUAUUUGUUAUUUUAAAUAUACAAAACAUUUUAGAAAAUCUUAGAGUAAAUUUUAGUCUUAAAGCCAGAAAAUAAGUUUAUAGCCAUCUAGACAACAGAGGAUUGAGCAUCA
B8: chr17:142788:147440:-|three_prime_utr|ENSG00000272636|control|control|control (ssRNA)
RNA: GGGAGUUCUACAGUCCGACGAUCGAGACCUCAGCACCUGCCCAGGGGAAGGGGACACGCCCAUCUGGGAGCAAAGACCCUUCUAGAGGCCAGCCCCGGCUGAGAGGACAGGAGUGUGGGGGCGCCUUGGCGGACAGUGGGAACCAACAGAGGAUUGAGCAUCA
B9: ENSG00000006432:stop:overlap|stop_codon|ENSG00000006432|stop_codon|NA|stop_codon (ssRNA)
RNA: GGGAGUUCUACAGUCCGACGAUCGAGCGGAACUGAACACACACAGGCCUGCCCCUUAUGAGAUCCAGCAGGAGUUCUGGUCUUAGCACGAAAAGGAUUGGGGCGGGCAAGGGGGACAGCCAGCGGAGAUGAGGGGAGCUGGCGCAACAGAGGAUUGAGCAUCA
B10: chr2:15946816:15946917:+|3pUTR|ENSG00000134323|unk|FALSE|unique (ssRNA)
RNA: GGGAGUUCUACAGUCCGACGAUCUAUAUGCCUUUUUCCUAGCCUGUUUCUUCCUGUUAAUGUAUUUGUUCAUGUUUGGUGCAUAGAACUGGGUAAAUGCAAAGUUCUGUGUUUAAUUUCUUCAAAAUGUAUAUAUUUAGUGCUCAACAGAGGAUUGAGCAUCA
B11: chr5:172042892:172042993:-|3pUTR|ENSG00000072786|msi1|FALSE|unique (ssRNA)
RNA: GGGAGUUCUACAGUCCGACGAUCGAUUCUCCCGCUUCAACCUUGAGUAGCUGGGACGACAGAUACAUGCUACUGCACCCAGCUAGGUUAAGGUUCUGUAUACUCUGUCUUUCUAAAGCAAUUCCCUGGAAAUUUUCUCAACAUCAACAGAGGAUUGAGCAUCA
B12: chr12:85264020:85264122:+|3pUTR|ENSG00000133640|unk|FALSE|unique (ssRNA)
RNA: GGGAGUUCUACAGUCCGACGAUCCAUAGUAUUUCAGUUACUUUCCACAGCUGUGUUGCUCAAUAAUAGCAUCCAGUGAACUUUAGUAUUUUUUUGUUUUUCCUGUAUUUUAUUAAAAUAUUUCAUCUAGAGAUAACUGAAGUGCAACAGAGGAUUGAGCAUCA
B13: chr1:32196422:32196614:+|3pUTR|ENSG00000084652|msi1|FALSE|unique (ssRNA)
RNA: GGGAGUUCUACAGUCCGACGAUCACAGUUGUUUCUGUGUCCUGUUCUACCCCCACUCCAGUACAUAACUACUAUGUACUGUGUAGAGCCAUUCUAUAUGCUGAAUGUUCUGCUGUUGCAAACUUGCCAGGGUAUUAGCCAGUGCAACAGAGGAUUGAGCAUCA
B14: chr17:67075675:67075776:-|3pUTR|ENSG00000198265|unk|FALSE|unique (ssRNA)
RNA: GGGAGUUCUACAGUCCGACGAUCAUUCCUUAUUUCCAUAGCCAGUCAAGGAUUCUAACGCUGCUUCCAUCUGAUACUCUUCUUAGAUUCUGCAUCAAAUGCUUAUUUUGACUUACAACAAGCUUACUCUUCCUCAGCAUUACACAACAGAGGAUUGAGCAUCA
B15: ENSG00000070961:be:win_5101|3pUTR|ENSG00000070961|bound_else_gene|NA|bound_elsewhere_windowed (ssRNA)
RNA: GGGAGUUCUACAGUCCGACGAUCAUGACCACCAUUGUCUUUGAUACAUUUAUUUUAAUUCUUAAGUGGCCAAAUAACAGAUUAGGUAAAAUGAGAUUACAUGAAAAGGUUCUAAAAUGAUAUAUUUAGAUGCAAUAAUUAACCCAACAGAGGAUUGAGCAUCA
B16: chr8:41543231:41543332:+|3pUTR|ENSG00000147536|msi1|total|mutant (ssRNA)
RNA: GGGAGUUCUACAGUCCGACGAUCAAACCAUUAUUAAAUUUCCAUUCUGCAGCAGAAGGCACCUCUGGACGGCUCCCGGCUUGCCGUUUAAUGAAGUAUGUGCUCCCUGCUGUUAACCCGCAGCCCUCCCCAACUCUCCAGCAGCAACAGAGGAUUGAGCAUCA
B17: chr3:97755980:97756081:+|3pUTR|ENSG00000080224|unk|FALSE|unique (ssRNA)
RNA: GGGAGUUCUACAGUCCGACGAUCUAAUUAAAAAUCUCUUUCCUACCUUUAGUAAUUUGUAGGAUGAACUGUAUGCAUUUAGAUAGAAAUUGCUUUUGUUAAAUUUACAUUUAAACACAUCUUCAUUCACUUAGAGAAGCCAUACAACAGAGGAUUGAGCAUCA
B18: chr19:33301014:33301115:-|3pUTR|ENSG00000245848|unk|FALSE|unique (ssRNA)
RNA: GGGAGUUCUACAGUCCGACGAUCUCCCUGCGAGGAGGGGAGAAUUCUUGGGGCUGAGCUGGGAGCCCGGCAACUCUAGUAUUUAGGAUAACCUUGUGCCUUGGAAAUGCAAACUCACCGCUCCAAUGCCUACUGAGUAGGGGGCAACAGAGGAUUGAGCAUCA
B19: chr8:41543231:41543332:+|3pUTR|ENSG00000147536|msi1|FALSE|unique (ssRNA)
RNA: B16 RNA with C83U, C84A
B20: ENSG00000176244:stop:overlap|stop_codon|ENSG00000176244|stop_codon|NA|stop_codon (ssRNA)
RNA: GGGAGUUCUACAGUCCGACGAUCAAGAUGCGACGAGUGCCUAUAUUUCUAAAGCAAAGGAGCUGAUAGAAAAAUACGGAAUUUAGAAUACAGCAUAUGAGGAAUUUUUCCUUUUGAAGACUUCCAAAUGCUAUCAUGACCUAACAACAGAGGAUUGAGCAUCA
B21: chr15:78283234:78283431:-|three_prime_utr|ENSG00000140395|control|control|control (ssRNA)
RNA: GGGAGUUCUACAGUCCGACGAUCUCUCCAGGCUUAUGCUGCAAAGAGAAUGUACGGAUUGAUCAUGACAUUCCUUACCUUCUUAGGCUUGUUUAAAAGAAAUAUAGCAUUUAUUGUAGCAAAGACUUAAAUUUUGUAGAUACACAACAGAGGAUUGAGCAUCA
B22: chr3:62294137:62294238:+|3pUTR|ENSG00000144724|msi1|FALSE|unique (ssRNA)
RNA: GGGAGUUCUACAGUCCGACGAUCUGAGACCCUUUAGUUAUUCUCCAUUAAUGCUUCUUAGUUUGUAAUACCAUACCUCACAGUAGGUAGAAGAAUGAAAACUUCUGCAGGUGUGUAAUUUUGAAACUAGUCCUCUAAAAAUUCCAACAGAGGAUUGAGCAUCA
B23: chr6:53267885:53267986:-|3pUTR|ENSG00000012660|msi1_unk|FALSE|overlapping (ssRNA)
RNA: GGGAGUUCUACAGUCCGACGAUCUUUAAUGUAAAUCUAAUAGUACUUGUAAUUUCUUUCUGCUUAGAAUCUAAAGAUGUGUUUAGAACCUCUUGUUUAAAAAUAAUAGACUGCUUAUCAUAAAAUCACAUCUCACACAUUUGACAACAGAGGAUUGAGCAUCA
B24: chr3:31636526:31636632:+|3pUTR|ENSG00000163527|unk|FALSE|unique (ssRNA)
RNA: GGGAGUUCUACAGUCCGACGAUCCAAAAUGUGAUGAGAGCUUCUUGAACCGGUAAACUAGUACAGGUCUGAGAAAGACAUAUUAGAAGAAUCAUUAUACUUCCUUGAAUUAUAUUUAUUUUCAUGUUUCUCUAAUGCAAAGAACAACAGAGGAUUGAGCAUCA
B25: chr4:138171397:138171528:-|3pUTR|ENSG00000151012|msi1|total|mutant (ssRNA)
RNA: GGGAGUUCUACAGUCCGACGAUCAUUAUGGCAAAGAGGAGAGAAAGAAAUUUAUUUUACAUUGACAUUGCAUUGCUUCCCCUCCGAUACCAAUUCCGAUAACAAACACUCAUGCUUUAAUGGAUUAUACCCAGAGCACUUUGACAACAGAGGAUUGAGCAUCA
B26: chr4:138171397:138171528:-|3pUTR|ENSG00000151012|msi1|FALSE|unique (ssRNA)
RNA: B25 RNA with C83U, C84A, C95U, C96A

Biological target: T1, UNK ZnF1-6 (called full-length) (human, UniProt Q9C0B0 30-357)
T1 sequence: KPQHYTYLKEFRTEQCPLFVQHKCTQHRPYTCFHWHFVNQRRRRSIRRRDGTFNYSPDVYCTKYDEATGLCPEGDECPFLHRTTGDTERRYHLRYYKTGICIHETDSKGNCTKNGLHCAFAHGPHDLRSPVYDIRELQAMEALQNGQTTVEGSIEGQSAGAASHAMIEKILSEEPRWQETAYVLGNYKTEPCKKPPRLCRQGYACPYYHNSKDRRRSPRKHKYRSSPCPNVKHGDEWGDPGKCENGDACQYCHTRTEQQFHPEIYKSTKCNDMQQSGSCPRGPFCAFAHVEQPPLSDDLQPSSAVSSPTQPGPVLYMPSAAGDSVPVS
Test: nsRBNS (natural sequence RNA bind-n-seq); RBNS binding buffer (assumed for nsRBNS): 25 mM Tris pH 7.5, 150 mM KCl, 3 mM MgCl2, 0.01% Triton X-100, 500 ug/ml BSA, 20 U/ml SUPERase-In, 4 C; UNK is unkempt and MSI1 is Musashi-1; names of the RNAs are library labels; protein concentration not given here; high values mean tight binding

Binder | binding signal [enrichment R]
B1 | 1.99
B2 | 4.24
B3 | 0.744
B4 | 66
B5 | 0.727
B6 | 16.5
B7 | 2.83
B8 | 0.805
B9 | 11.7
B10 | 1.93
B11 | 0.494
B12 | 10
B13 | 0.631
B14 | 1.05
B15 | 3.73
B16 | 1.48
B17 | 10.1
B18 | 4.16
B19 | 11.4
B20 | 0.808
B21 | 13.8
B22 | 16.2
B23 | 10.2
B24 | 1.21
B25 | 0.489
B26 | 73.9
